TDP1 cell noCPT = qHTS for Inhibitors of human tyrosyl-DNA phosphodiesterase 1 (TDP1): qHTS in cells in absence of CPT; DT40 Tdp1-/- hTDP1 cells, no CPT, ATP luminescence, 48 h; Potency, µM (series often up to 46.2 µM), for the others: top-dose activity change, negative = growth inhibition, actives largely listed as inhibitors; 420,000 compounds, 15% hits; also: nearly all actives have a fitted effect of over 55% in size
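Chicken DT40 Tdp1-/- cells stably complemented with human TDP1 were seeded at 400 cells/well with DMSO in place of 20 nM camptothecin. After compound pinning, cells grew at least 48 hr at 37 °C; viability read by CellTiter-Glo luminescence.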
KB-3-1 cytotox = KB-3-1 parental cell cytotoxicity; Potency, µM (doses to about 46.1 µM), most hits filed as cytotoxic; AID 1347075; 400,000 compounds, 1.4% hits; KB-3-1 viability, CellTiter-Glo ATP luminescence, 72 h; also: nearly all actives have a fitted effect of over 60% in size
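Cytotoxicity in the drug-sensitive parental line KB-3-1 was scored as loss of CellTiter-Glo luminescence following 72 h incubation with compound. Values come from curve fitting of normalized concentration-response data.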
HT1080 IDH1KD tx = kills HT-1080 cells with IDH1 knockdown; HT-1080 IDH1 knockdown viability, ATP luminescence, 48 h; Potency, µM (doses to about 46.1 µM), without a hit: at the top dose activity, negative = toxicity, actives largely listed as cytotoxic; 360,000 compounds, 2% hits; AID 686971;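 also: 0% = DMSO wells and -100% = cell-free medium wells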
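Using the IDH1-knockdown HT-1080 line run in the same batch and compound series as the NT line, viability after 48 h at 37 °C was determined by CellTiter-Glo luminescence and expressed as % activity.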
TDP1 cell CPT = DT40-hTDP1 cell growth loss with CPT; Potency, µM (titrated, usually from 46.2 µM), for the others: at the top dose activity change, negative = growth inhibition, hits mostly inhibitors; AID 686979; chicken DT40 Tdp1-/-;hTDP1 cells + 20 nM CPT, ATP luminescence, 48 h; 420,000 compounds, 12% hits; also: nearly all actives have a fitted effect of over 55% in size
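Chicken DT40 Tdp1-/- cells complemented with human TDP1, 400 cells/well, exposed to compounds plus 20 nM camptothecin for at least 48 h at 37 C; viability read as ATP content by CellTiter-Glo luminescence.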
KB-V1 cytotox = KB-V1 MDR subline cytotoxicity; 400,000 compounds, 3.4% hits; Potency, µM (series often up to 46.1 µM), usual class: cytotoxic; AID 1347076; KB-V1 MDR cells viability, CellTiter-Glo, 72 h; also: nearly all actives have a fitted effect of over 60% in size
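Cytotoxicity toward P-gp-expressing KB-V1 cells was determined as loss of CellTiter-Glo luminescence after 72 h at 37 degrees C. Compounds were tested in quantitative HTS format across a concentration range, with curves fitted to normalized data.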
HT1080-NT tox = kills 2HG-producing HT-1080-NT fibrosarcoma cells. HT-1080-NT fibrosarcoma viability, CellTiter-Glo ATP luminescence, 48 h. 360,000 compounds, 1.6% hits. Potency, µM (highest dose often 46.1 µM), inactives show at the highest dose activity, negative = less viability, most hits filed as cytotoxic;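 also: NT is the 2HG producing partner of a matched IDH1 knockdown line; 0% = DMSO-treated cells and -100% = media-only wells without cells; nearly all actives have a fitted effect of over 55% in size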
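750 cells/well, RPMI + 5% FBS; 2 h settle, compound pin-transfer, 48 h at 37 degrees C. CellTiter-Glo 10 min RT, luminescence. Normalized to DMSO and media-only wells.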
* = called active by the depositor; i = inactive; ? = inconclusive; . = no result given. Only some compounds are listed: those with a hit (about 19% of all), similar ones and a draw of the others. Calls follow the shape of the dose curve; as a rule, active = well fitted curve in the direction sought with a large enough effect; inconclusive = small, poorly fitted or top-dose-only effect, or another doubt; inactive = no such curve, though single readings can be large; an effect the other way counts as inactive or inconclusive. Unless noted, % is scaled to controls: 0 for no effect and ±100 for the full control effect; potency is read from the fitted curve at half-maximal effect.

SMILES | TDP1 cell noCPT | KB-3-1 cytotox | HT1080 IDH1KD tx | TDP1 cell CPT | KB-V1 cytotox | HT1080-NT tox
CCCC1=[N+](CC(C)=O)CCn2c(C)ccc21 | 2.31µM* | i | -4.5% | 3.26µM* | i | 0.5%
CC(CN1CCCCC1)NC(=O)c1scnc1-c1ccccc1 (stereo not drawn) | -3.8% | i | 3.6% | -9.1% | i | 17.5%
COc1ccc(C(=O)NCC(c2ccc(N(C)C)cc2)N2CCCC2)c(OC)c1 (stereo not drawn) | 13µM* | i | . | ? | i | .
CCCC(=O)Nc1ccc(C(=O)/C=C/c2ccc(SC)cc2)cc1 | 18.4µM* | ? | ? | 13µM* | i | ?
C/C(=N\NC(=O)CNC(=O)c1cccs1)c1ccc(Cl)c(Cl)c1 | ? | i | ? | 2.59µM* | i | ?
Cc1cn2c(=O)cc(COc3ccc(C(C)(C)C)cc3)nc2s1 | -19.2% | i | . | -27.1% | i | .
Cc1[nH]n(C(N)=S)c(=O)c1C(c1ccccc1)C(C#N)C#N (stereo not drawn) | 1.46µM* | i | 15.9% | 1.46µM* | i | 17.8%
CCCc1cc(=O)oc2cc(C)c3c(-c4cccc(OC)c4)coc3c12 | -14.8% | i | . | -7.9% | i | .
CCNC(=O)N(C)c1c(CC)nc2ccc(C(=O)N3CCN(S(=O)(=O)CC)CC3)cn12 | 6.0% | i | 10.4% | 13.1% | i | 1.6%
COc1ccc(NC(=O)CCc2c(C)nc3cc(-c4cccc(F)c4)nn3c2C)cc1Cl | 13µM* | i | . | 16.4µM* | i | .
Cc1ccc(S(=O)(=O)Nc2cccc(-c3ccc(N4CCCCC4)nn3)c2)s1 | ? | i | . | ? | i | .
CCOc1ccc(-c2nnc3ccc(SCc4ccc(C(=O)OC)o4)nn23)cc1 | 15.8µM* | i | 1.3% | ? | i | 12.9%
Cc1oc2c(c1C(=O)NCc1ccccc1F)C1=NCCN1C=N2 | -10.9% | i | . | -0.4% | i | .
Cc1cn2c(=O)c(S(=O)(=O)Nc3ccc(OC(F)(F)F)cc3)c(C)nc2s1 | 23.1µM* | i | . | 20.6µM* | i | .
CCCCCCCCNc1ncnc2[nH]ncc12 | 3.66µM* | ? | ? | 4.61µM* | i | ?
CCOP(=O)(c1ccccc1)c1nc(-c2ccccc2C)oc1NCc1ccccc1 (stereo not drawn) | 23.1µM* | i | 6.3% | ? | ? | 7.8%
COc1ccc(C(=O)Nc2nc(-c3nnn(-c4ccc(C(C)C)cc4)c3C)ns2)cc1 | 16.4µM* | i | . | 13µM* | ? | .
COc1cc2cc(CNc3ccccc3)c(=O)n(CC(=O)Nc3cc(C)cc(C)c3)c2cc1OC | . | i | . | . | i | .
CCOC(=O)C1(C)CCN1C(=O)c1ccc(OC)c(OC)c1 (stereo not drawn) | -0.1% | i | 12.0% | 2.5% | i | 8.9%
OCCCNC(=S)Nc1ccc(Br)cc1Cl | -8.5% | i | 2.0% | -14.0% | i | -3.6%
CC1CCCN(S(=O)(=O)c2ccc(NC(=O)Cn3nnc(-c4ccccc4F)n3)cc2)C1 (stereo not drawn) | 23.1µM* | i | ? | ? | i | ?
CC(C)N(CCO)Cc1nc(C(c2ccccc2)c2ccccc2)no1 | ? | ? | -5.5% | -35.4% | i | -2.5%
CC(=O)N1CCN(S(=O)(=O)c2cccc(C(=O)OCC(=O)N(CCC#N)c3ccc(F)cc3)c2)CC1 | 3.1% | i | -1.2% | -6.1% | i | 2.8%
COc1ccc(C(CNC(=O)c2ccc(S(=O)(=O)N(C)C)cc2)N(C)C)cc1 (stereo not drawn) | -17.6% | i | -1.4% | -3.2% | ? | 1.6%
COc1ccccc1NC(=O)Cn1cnc2sc(C)c(S(=O)(=O)N3CCCCC3)c2c1=O | -4.8% | i | 12.8% | -15.0% | 9.2µM* | 15.8%
